Source: paper PMC5540273 (PLoS ONE, 2017)

How the values were obtained:
Conditions in all cases: concentration: 1 μM, replicates: in singlicate; n = 1
[1] = tested on: NEK11
[2] = tested on: NEK1
[3] = tested on: NEK2
[4] = tested on: NEK3
[5] = tested on: NEK4
[6] = tested on: NEK5
[7] = tested on: NEK6
[8] = tested on: NEK7
[9] = tested on: NEK9
[10] = tested on: T1, NIK
T1 construct: gene MAP3K14

[11] = tested on: T2, NIM1
T2 construct: gene MGC42105

[12] = tested on: NLK
[13] = tested on: T3, OSR1
T3 construct: gene OXSR1

[14] = tested on: PAK1
[15] = tested on: PAK2
[16] = tested on: PAK3
[17] = tested on: PAK4
[18] = tested on: PAK6
[19] = tested on: PAK7
[20] = tested on: T4, PCTK1
T4 construct: gene CDK16
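Note: KINOMEscan kinase panel screen.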

| SMILES | %Inh [1] | %Inh [2] | %Inh [3] | %Inh [4] | %Inh [5] | %Inh [6] | %Inh [7] | %Inh [8] | %Inh [9] | %Inh [10] | %Inh [11] | %Inh [12] | %Inh [13] | %Inh [14] | %Inh [15] | %Inh [16] | %Inh [17] | %Inh [18] | %Inh [19] | %Inh [20] |
| --- | --- | --- | --- | --- | --- | --- | --- | --- | --- | --- | --- | --- | --- | --- | --- | --- | --- | --- | --- | --- |
| Cn1cc(-c2ccc3c(c2)CCN3C(=O)Cc2cc(F)cc(F)c2F)c2c(N)ncnc21 [GSK2634140] | 38% | 7% | 84% | 0% | 32% | 8% | 18% | 0% | 8% | 26% | 8% | 0% | 14% | 16% | 12% | 35% | 0% | 0% | 0% | 6% |
| Nc1cccc(-c2ccc3c(N)n[nH]c3c2)c1 [GSK2193613] | 17% | 11% | 11% | 0% | 0% | 6% | 0% | 0% | 8% | 6% | 0% | 17% | 13% | 2% | 2% | 0% | 0% | 6% | 15% | 0% |
| COc1cc(Nc2nccc(N3CCC(NS(=O)(=O)c4ccc(NC(C)=O)cc4)CC3)n2)cc(OC)c1OC [GSK1379825] | 0% | 83% | 1% | 89% | 3% | 100% | 62% | 86% | 45% | 26% | 16% | 27% | 19% | 0% | 19% | 13% | 0% | 5% | 1% | 14% |
| Cc1ccccc1CC(=O)N1CCc2cc(-c3cn(C)c4ncnc(N)c34)ccc21 [GSK2603346] | 58% | 89% | 97% | 0% | 29% | 34% | 0% | 0% | 0% | 21% | 3% | 0% | 12% | 0% | 0% | 48% | 0% | 0% | 0% | 0% |
| COc1cccc(CC(=O)N2CCc3cc(-c4cn(C)c5ncnc(N)c45)ccc32)c1 [GSK2608899] | 49% | 21% | 74% | 4% | 44% | 24% | 18% | 11% | 25% | 0% | 0% | 5% | 6% | 13% | 4% | 50% | 2% | 0% | 18% | 3% |
| CN(C)CCNS(=O)(=O)c1ccc(-c2ccnc3[nH]ccc23)cc1 [GSK977620] | 0% | 99.8% | 0% | 0% | 4% | 1% | 1% | 0% | 0% | 0% | 13% | 20% | 30% | 34% | 32% | 71% | 56% | 64% | 58% | 7% |
| O=C(Nc1c(F)cccc1F)c1cc(C(=O)c2ccccc2F)c[nH]1 [GSK1326180] | 16% | 0% | 0% | 0% | 0% | 0% | 0% | 0% | 5% | 0% | 0% | 0% | 34% | 0% | 0% | 0% | 0% | 0% | 0% | 0% |
| Cc1ccc(-c2ccc3occ(-c4ccc(S(C)=O)cc4)c3c2)nn1 (stereo not shown) | 0% | 0% | 0% | 30% | 0% | 0% | 0% | 0% | 0% | 0% | 0% | 1% | 0% | 6% | 4% | 0% | 1% | 0% | 0% | 0% |
| CN(c1ccc(F)c(NC(=O)c2cccc(OC(C)(C)C#N)c2Cl)c1)c1ccc2nc(NC(=O)C3CC3)sc2n1 | 0% | 3% | 0% | 7% | 1% | 0% | 0% | 8% | 5% | 0% | 8% | 78% | 5% | 5% | 0% | 27% | 0% | 0% | 0% | 2% |
| Cl.N#CCc1ccc(Nc2nccc(Nc3ccc(Oc4ccccc4)cc3)n2)cc1 [GW639905] | 0% | 0% | 5% | 0% | 16% | 24% | 0% | 0% | 0% | 0% | 14% | 0% | 11% | 0% | 10% | 47% | 0% | 0% | 0% | 0% |
| Cc1nn2c(=O)cc(N3CCO[C@H](C)C3)nc2n1Cc1cccc(Cl)c1Cl [GSK2373693] | 0% | 0% | 18% | 0% | 0% | 75% | 0% | 0% | 0% | 21% | 11% | 78% | 83% | 2% | 10% | 36% | 0% | 52% | 0% | 7% |
